The whole screen tested about 320,000 compounds, of which about 1,300 (0.41%) were called active. Another 3% or so got no clear call; they are omitted. How the calls were made is not given here. A selection follows. Measured potencies and affinities stand elsewhere.

Usually inhibition stands for the change of the read-out against control, counted positive when it falls.

The experiment in a line: growth inhibition of non-replicating M. tuberculosis (AID 488890).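 Further: plate controls were DMSO cells for no effect and high antibiotic wells for full effect.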 Conditions: Mycobacterium tuberculosis non-replicating, at 25 µM, stronger effect = higher value.
`COc1ccc2c(Cl)c(C(=O)N/N=C/c3c(C)[nH]c4ccccc34)sc2c1`: the inhibition was -5.52%.

On to `CC(C)C(c1nnnn1Cc1ccccc1)N1CCc2ccccc2C1` (stereo not drawn), for which the inhibition is 11%.

For the molecule `Cc1cccc(N2C(=O)/C(=C/c3ccccn3)SC2=S)c1`, the inhibition is 0.34%.

For the molecule `Cc1ccc(C)c2[nH]c(=O)c(CCNC(=O)c3ccc(Br)o3)cc12`, the inhibition was -3.61%.

For `COc1ccc(CCNC(=O)COc2ccc(-c3ccc(C)cc3)cc2)cc1OC`, the inhibition stood at 25.9%.

In the case of `O=C(Nc1ccc(Cl)c(Cl)c1)Nc1ccc(Br)cc1F`, the inhibition stood at 75.2%.

As for `O=[N+]([O-])c1ccc(-n2nnnc2-c2ccccc2)cc1`, the inhibition is -9.53%.

`O=[N+]([O-])c1cccc(-c2nnnn2-c2cccc(F)c2)c1`: the inhibition is -0.82%.

Regarding `CC(C)[C@H](NC(=O)C1CCN(S(=O)(=O)c2ccc(F)cc2)CC1)C(=O)NCc1ccco1`, the inhibition amounted to 8.72%.

Turning to `COc1cc(OC)cc(C(=O)N[C@H](C(=O)OCC(N)=O)C(C)C)c1`, the inhibition was -12.8%.

On to `CCNC(=O)N(C)C[C@H]1N[C@@](C)(C(=O)OC)[C@H]2C(=O)N(C)C(=O)[C@@H]12`, for which the inhibition was found to be 2.38%.

In the case of `CNC(=S)NNc1nc(N2CCOCC2)nc(N2CCOCC2)n1`, the inhibition is -5%.

Take `CCCC(=O)N/N=C1\CS(=O)(=O)N(C)c2ccsc21`: the inhibition was found to be 1.81%.

On to `Cc1ccc(NC(=O)C2=C(O)c3sccc3N(C)S2(=O)=O)cc1`, for which the inhibition worked out at 18.9%.

Take `CN1c2ccsc2/C(=N/NC(=O)c2c(F)cccc2F)CS1(=O)=O`: the inhibition is -25.7%.

`Cc1cccc(C(=O)N/N=C2\CS(=O)(=O)N(C)c3ccsc32)c1`: the inhibition turned out to be 56.1%.

For the molecule `Cc1ccccc1NC(=O)C1C2C=CC(C3CC23)C1C(=O)O` (stereo not drawn), the inhibition is -10.4%.

For the molecule `Cc1ccc(NC(=O)c2ccc3snnc3c2)cc1C`, the inhibition was -6.47%.

In the case of `O=C(CCN1CCN(C/C=C/c2ccccc2)CC1)Nc1ccccc1F`, the inhibition is -1.04%.

For `COc1ccc2[nH]c(=O)c(C(=O)O)cc2c1`, the inhibition is -0.72%.

Consider `O=C(N/N=C/c1ccccn1)c1ccc([N+](=O)[O-])cc1Cl`, for which the inhibition came to 74.4%.

For the molecule `O=C(N/N=C/c1ccccn1)c1ccc(NC(=O)c2cccc([N+](=O)[O-])c2)cc1`, the inhibition turned out to be 7.23%.

For `O=C(N/N=C/c1ccccn1)c1ccncc1`, the inhibition came to 75.3%.

On to `O=C(N/N=C/c1ccc2nccnc2c1)c1cccc([N+](=O)[O-])c1`, for which the inhibition was -21.3%.

As to `CCCCC(CCC(=O)Nc1ccn(-c2ccccc2)n1)C(=O)O` (stereo not drawn), the inhibition is -15.5%.

As for `Cc1nnc(C)n1N`, the inhibition was -10.3%.

In the case of `COc1ccc(NC(=O)CN2CCN(C(=O)C3CCCO3)CC2)c(OC)c1` (stereo not drawn), the inhibition is -13.5%.

`O=C(NC1CCCc2ccccc21)c1ccc(Cl)nc1` (stereo not drawn): the inhibition was determined as 72.1%.

As to `O=C(NC1CCOc2ccccc21)c1ccccn1` (stereo not drawn), the inhibition was 75.5%.

`O=C(O)c1cc(N/N=C/c2c(O)ccc3ccccc23)ccc1Cl`: the inhibition came out at 0.25%.

On to `COc1ccc2ccccc2c1/C=N/Nc1ccc(Cl)c(C(=O)O)c1`, for which the inhibition was -12.5%.

With `CC(C)(C)OCC1CO1` (stereo not drawn), the inhibition is -2.36%.

In the case of `Cc1ccccc1SCC(=O)Nc1ccc(N2CCOCC2)cc1`, the inhibition came out at 0.16%.

As to `COc1ccccc1Nc1nn2c(=O)c3ccc(C(=O)N4CCC(C)CC4)cc3nc2s1`, the inhibition is 33.4%.

As for `COc1nc(OC)nc(Oc2ccc(Cl)cc2[N+](=O)[O-])n1`, the inhibition turned out to be 2.78%.

As to `COc1ccc(OCCNc2cc(Cl)ccc2[N+](=O)[O-])cc1`, the inhibition is -1.86%.

`CCc1ccccc1OCCCN1CCCC1`: the inhibition is 4.44%.

In the case of `Cc1cc(-n2cnnn2)ccc1C(C)C`, the inhibition came out at 9.21%.

As to `Nc1cccn2c(-c3ccc(Cl)c(Cl)c3)cnc12`, the inhibition is 54.7%.

In the case of `Cn1c(-c2ccc(Cl)cc2)cnc1N`, the inhibition amounted to 52.6%.

For the molecule `COc1ccc(C(C)=O)cc1CSc1nc(C)cc(C)n1`, the inhibition came out at 6.97%.

On to `O=C(O)C(Br)CBr` (stereo not drawn), for which the inhibition worked out at 20.6%.

Consider `Cc1cc(C)c2c(=O)n(CC(=O)N3CCC(N4CCCCC4)CC3)sc2n1`, for which the inhibition is -11.9%.

With `Cc1c(Cl)cccc1NC(=O)Cn1cccc1`, the inhibition amounted to 4.11%.

`CCCNC(=O)Cn1sc2nc(C)cc(C)c2c1=O`: the inhibition is 2.63%.

In the case of `Cc1c(Cl)cccc1NC(=O)Cn1cc(C(F)(F)F)cc(Cl)c1=O`, the inhibition was 3.98%.

Take `Cc1cccc(N2CCN(C(=O)Cn3nc(C)n4cccc4c3=O)CC2C)c1` (stereo not drawn): the inhibition was -17.1%.

On to `Cc1cc(C)c2c(=O)n(CC(=O)NC3CCCC3)sc2n1`, for which the inhibition turned out to be 6.3%.

For the molecule `COCCCn1nnnc1SCC(=O)N1c2ccccc2CC1C` (stereo not drawn), the inhibition is 0.95%.

Turning to `CC(=O)Nc1ccc2c(c1)C(=O)N(C1CCCCC1)C2=O`, the inhibition is -7.24%.

Take `CCOc1ccc(OCCC(=O)OCC(=O)N2CCN(S(=O)(=O)c3ccc(Cl)cc3)CC2)cc1`: the inhibition was found to be 40.6%.

As for `Cc1ccc(NC(=O)C(C)SCc2nc3sc(C)c(C)c3c(=O)[nH]2)nc1` (stereo not drawn), the inhibition was -7.05%.

In the case of `C[C@H](NC(=O)[C@@H]1Cc2ccccc2CN1C(=O)OC(C)(C)C)C(=O)NCC1CCCO1` (stereo partly drawn), the inhibition amounted to 6.8%.

For `CC(=O)Nc1nc2ccccc2n1CCN(C)C`, the inhibition worked out at 14.6%.

As for `O=C(O)c1ccc(NCc2nc3ccccc3n2CCOc2ccccc2Cl)cc1`, the inhibition is 30.7%.

Take `Nc1nc2ccccc2n1CCOc1ccc(Cl)cc1`: the inhibition amounted to 79%.

In the case of `Nc1nc2ccccc2n1CCOc1ccc(F)cc1`, the inhibition came to 11%.

Take `O=C(CCc1nnc(CCCCc2ccccc2)o1)NCCC1CCCCO1` (stereo not drawn): the inhibition turned out to be 15.1%.

In the case of `CCCNC(=O)N1CCN(S(=O)(=O)c2ccc3c(c2)OCCO3)CC1`, the inhibition came out at 1.44%.

As to `CCCNC(=O)NC(=O)CN1CCCC1c1ccc2c(c1)OCCO2` (stereo not drawn), the inhibition is -16.2%.

In the case of `CCOC(=O)c1c(CC(C)C)csc1/N=C/C1C(=O)CC(C)(C)CC1=O`, the inhibition is -10.2%.

As to `OCC1(Cc2ccc(F)cc2)CCCN(CCCC(F)(F)F)C1` (stereo not drawn), the inhibition is -19.8%.

For `Cc1ccc(S(=O)(=O)N2[C@@H](c3ccc4c(c3)OCO4)C(C(=O)O)=C[C@H]2C(C)(C)C)cc1`, the inhibition is 41.7%.

Consider `CC1Cc2ccccc2N1C(=O)COC(=O)c1cc(Br)ccc1O` (stereo not drawn), for which the inhibition was 62.7%.

Consider `O=C(CCC(=O)N1CCN(c2ccccn2)CC1)c1cccs1`, for which the inhibition was -4.25%.

With `O=C(CCC(=O)c1cccs1)c1cccs1`, the inhibition amounted to 68.8%.

Turning to `Cc1ccc(NC(=O)N2CCCCCC2)c(C)c1`, the inhibition was -16.7%.

As for `Cc1cccc(-c2c3c(=O)n(C)c(=O)n(C)c3cn2-c2ccc(O)cc2)c1`, the inhibition is -12.8%.

For the molecule `CC(C)NC(=O)c1cc(-n2cnnc2)ccc1Cl`, the inhibition was found to be 2.78%.

As for `CCOC(=O)C1=C(c2ccccc2)NC(=O)NC1c1ccc(OCC#N)c(OC)c1` (stereo not drawn), the inhibition is -4.72%.

As for `CCOC(=O)C1=C(c2ccccc2)Nc2ncnn2C1c1ccc(C(=O)O)cc1` (stereo not drawn), the inhibition is 1.92%.

Turning to `COC(=O)c1ccc(CNC(=O)c2ccc(COc3ccccc3)cc2)cc1`, the inhibition stood at 10.8%.

With `CCOC(=O)C1=C(c2ccccc2)NC(=O)NC1c1ccc(OC)c(OC)c1` (stereo not drawn), the inhibition stood at 2.41%.

In the case of `Cc1cc(C(=O)Nc2cc(C)on2)on1`, the inhibition came out at 6.65%.

As for `C=C[C@]1(C)C=C2CC[C@H]3[C@@](C)(CCC[C@@]3(C)C(=O)O)[C@@H]2CC1`, the inhibition was 43.7%.

For `C=C/C(C)=C/CC1C(=C)CCC2C(C)(C(=O)O)CCCC12C` (stereo not drawn), the inhibition is 0.01%.

Take `O=C(O)C1CCN(S(=O)(=O)c2ccc(N3CCOCC3)c([N+](=O)[O-])c2)CC1`: the inhibition is -8.22%.

With `Cc1ccc(N(C(=O)CNC(=O)c2ccco2)C(C(=O)NCC2CCCO2)c2ccccc2)cc1C` (stereo not drawn), the inhibition came out at 16%.

In the case of `CCNC(=O)C(C)Sc1ccc(Cl)cc1` (stereo not drawn), the inhibition was determined as 25.6%.

`COc1ccc(-c2nnn(CC(=O)N(C3CCCCC3)C(C)C(=O)NC3CCCC3)n2)cc1OC` (stereo not drawn): the inhibition was determined as 34.8%.

Turning to `COc1ccc(-c2nnn(CC(=O)NC(=O)NC3CCCCC3)n2)cc1OC`, the inhibition was 2.95%.

As for `CC(C)CCn1c(=O)c(C(=O)Nc2ccccc2S(N)(=O)=O)c(O)c2ccccc21`, the inhibition was found to be 17.2%.

For `CCOC(=O)Cc1csc(NC(=O)c2c(O)c3c(n(CC(C)C)c2=O)CCCC3)n1`, the inhibition amounted to 44.2%.

Consider `CCCCCn1c(=O)c(C(=O)Nc2ccccc2C)c(O)c2ccccc21`, for which the inhibition was -22.9%.

Turning to `CCCCCn1c(=O)c(C(=O)Nc2cccc(C)n2)c(O)c2ccccc21`, the inhibition is -21.5%.

With `Cc1ccc(S(=O)(=O)N(C)C)cc1NC(=O)c1c(-c2c(F)cccc2Cl)noc1C`, the inhibition was -9.18%.

As for `CCOc1cccc2cc(C(=O)Nc3cc(C)on3)c(=O)oc12`, the inhibition was found to be 75.1%.

Consider `CCOc1ccccc1C(=O)Nc1nccs1`, for which the inhibition came out at 5.93%.

`O=C(Nc1nccs1)c1ccc(Cl)cc1[N+](=O)[O-]`: the inhibition worked out at 0.86%.

For the molecule `O=C(Nc1nccs1)c1cc(Cl)ccc1[N+](=O)[O-]`, the inhibition turned out to be 12.9%.

On to `Nc1nnc(-c2ccccc2F)s1`, for which the inhibition turned out to be 1%.

Consider `O=C(/C=C/c1ccc(Cl)cc1)Nc1ccccc1N1CCOCC1`, for which the inhibition was -7.86%.

In the case of `O=c1[nH]c(=O)n(Cc2ccco2)c(O)c1/C=N/N1CCCCC1`, the inhibition stood at 1.03%.

On to `COCCN=C1NN=C(c2ccc(C)c([N+](=O)[O-])c2)CS1`, for which the inhibition was -8.83%.

For the molecule `N/C(=N\OC(=O)CCC1CCCC1)c1ccncc1`, the inhibition was 60.9%.

Consider `N/C(=N\OC(=O)CC1CCCCC1)c1cccnc1`, for which the inhibition came out at 73%.

In the case of `Cc1ccc(OCCN2CCN(c3nc(NCc4ccco4)c4ccccc4n3)CC2)cc1`, the inhibition is 62.8%.

On to `OCCN1CCN(c2nc(NCc3ccco3)c3ccccc3n2)CC1`, for which the inhibition is 9.79%.

As to `CCc1ccc(NC(=O)c2nc(S(=O)(=O)Cc3ccccc3)ncc2Cl)cc1`, the inhibition came to 0.81%.

Turning to `CCC1CCCCN1S(=O)(=O)c1ccc(NC(=O)c2nc(S(C)(=O)=O)ncc2Cl)cc1` (stereo not drawn), the inhibition worked out at 66.2%.

In the case of `CCN(c1ccccc1)S(=O)(=O)c1ccc(NC(=O)c2nc(S(C)(=O)=O)ncc2Cl)cc1`, the inhibition stood at 37.2%.

Turning to `Cc1ccc(CS(=O)(=O)c2ncc(Cl)c(C(=O)Nc3ccc(OC(F)F)cc3)n2)cc1`, the inhibition is -1.41%.

For the molecule `CN(c1ccccc1)S(=O)(=O)c1ccc(NC(=O)c2nc(S(C)(=O)=O)ncc2Cl)cc1`, the inhibition worked out at 56%.

For the molecule `CCS(=O)(=O)c1ncc(Cl)c(C(=O)Nc2ccc(S(=O)(=O)N3CCCC(C)C3)cc2)n1` (stereo not drawn), the inhibition is 58.5%.

Regarding `Cc1ccc(F)cc1NC(=O)N1CCCN(C(=O)OC(C)(C)C)CC1`, the inhibition was -10.3%.

Consider `O=C(CSc1ncn[nH]1)Nc1c(F)cc(F)cc1Br`, for which the inhibition was -11.1%.

Regarding `Cc1ccc(NC(=O)CC(C)c2ccccc2)cc1S(=O)(=O)N1CCOCC1` (stereo not drawn), the inhibition turned out to be 10.4%.

For `O=C(O)CNC(=S)N(Cc1ccccc1)Cc1cccnc1`, the inhibition was determined as 6.66%.

Regarding `O=C(CSc1nncs1)Nc1nccs1`, the inhibition was -27.1%.

Take `COCCN1CCn2c(nc3cc(NC(=O)Cn4nc(C)c5ccccc5c4=O)ccc32)C1`: the inhibition was -5.63%.

Consider `COc1ccc(OCCNc2cc(N3CCOCC3)ccc2[N+](=O)[O-])cc1`, for which the inhibition is 26.3%.

For `COc1ccc(OCCNc2cc(N3CCCCC3)ccc2[N+](=O)[O-])cc1`, the inhibition turned out to be 72.4%.

`Cc1ccsc1C(=O)C1CCCN(Cc2sc(N(C)C)nc2Cl)C1` (stereo not drawn): the inhibition was -9.22%.

The values are drawn from PubChem BioAssay AID488890 (Southern Research Specialized Biocontainment Screening …, 2010).
